From PubChem BioAssay (NCI)
This is part of a sample that, as a whole, favours compounds with a hit. Of some 83,000 tested, about 20% had one in any assay.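 Compound tested at a single concentration for 48 hours in 96-well plates; a percent growth value below 10 was scored as active.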 A number with no mark means an inactive call. Calls of active or inactive are those of the source.

test system: SK-MEL-5 melanoma; assay: NCI-60 one-dose screen, 48 h (100 = growth as untreated, 0 = no growth, -100 = all killed); conditions: 10 µM unless noted

SMILES | growth
O=C1c2cccc3c(-c4ccc5c(c4)ncn5C4CCCCC4)ccc(c23)C(=O)N1CCO | 62%
O=C(/C(=C\c1ccc([N+](=O)[O-])cc1)S(=O)Cc1ccc(F)cc1)c1ccc(F)cc1 (stereo not drawn) | 76.7%
NNC(=O)c1ccc(-n2nc(-c3ccccc3)c3ccccc32)cc1 | 84.5%

test system: UACC-62 melanoma; assay: as above; conditions: 10 µM unless noted

SMILES | growth
NC(=O)CSSCC(N)=O | 95.8%
C=C(C)[C@@H]1CC[C@]2(C(=O)N3CCN(C)CC3)CC[C@]3(C)[C@H](CC[C@@H]4[C@@]5(C)CC[C@H](O)C(C)(C)[C@@H]5CC[C@]43C)[C@@H]12 | -82.9% (active)
O=C1Nc2cc(Cl)ccc2/C1=C\c1c(-c2ccc(F)cc2)nc2ccccn12 | 10.6%
CCc1ccc(-c2cn3ccnc3c(-c3ccc4ncn(Cc5ccccc5)c4c3)n2)cc1 | 75.1%
CCOC(=O)c1cc(C(=O)c2ccc(OC)c(OC)c2)n2ccc(/C=C/c3cc[n+](CC(=O)c4ccc(OC)c(OC)c4)cc3)cc12 | 96.6%
COc1cc(/C=C\c2cc(OC)c(OC)c(OC)c2)cc(NC(=O)/C=C/c2cc(OC)c(OC)c(OC)c2)c1OC | 29.7%
CN1C(N2CCN(S(=O)(=O)c3ccccc3)CC2)=NS(=O)(=O)c2ccccc21 | 94.4%
O=C1Nc2ccccc2/C1=C\c1c(-c2ccc(F)cc2)nc2ccccn12 | 65.1%
OCc1cnc2ccccc2c1NC1CCCCCC1 | 81.7%
Oc1c(Cl)cc(Cl)c(Cl)c1CNCCNCc1c(O)c(Cl)cc(Cl)c1Cl | -13.3% (active)
